Twelve sequences from paper PMC8384837, “Expanding the binding specificity for RNA recognition by a PUF domain” can be followed below.

Holding throughout (assay): yeast three-hybrid, YBZ-1, SC-Leu-His + 0.5 mM 3-AT, 4 days
Common to all, as to conditions: tags: N-Gal4 AD-HA kept; label: inside an RPR1-promoter hybrid RNA with tandem MS2 sites; ssRNA

The target of one test is PUM1 PUF domain R2-AFS (Homo sapiens, UniProt Q14671 828-1176, N899A;Y900F;Q903S). In a few lines: (§1)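 A centromeric plasmid in strain YBZ-1 co-expressed Pumilio-1 PUF domain libraries, randomized at the three base-contacting residues of each repeat, with matching RNA elements; the strain carries a LexA–MS2 coat fusion and a HIS3 reporter. After four days on SC-Leu (input) or SC-Leu-His + 0.5 mM 3-AT (selection), the repeat regions were PCR-amplified and Illumina-sequenced. The interaction score is the log change in variant frequency from input to selection, using log2 and a pseudocount of 1 where absent.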

Another test addresses PUM1 PUF domain R2-LFG (Homo sapiens, UniProt Q14671 828-1176, N899L;Y900F;Q903G). In a few lines: as §1
In another test the target is PUM1 PUF domain R4-SMC (Homo sapiens, UniProt Q14671 828-1176, N971S;H972M;Q975C). In a few lines: as §1
The next test concerns the target PUM1 PUF domain R4-GNL (Homo sapiens, UniProt Q14671 828-1176, N971G;H972N;Q975L). In a few lines: as §1
In another test the target is PUM1 PUF domain R4-PWK (Homo sapiens, UniProt Q14671 828-1176, N971P;H972W;Q975K). In a few lines: as §1
For a further test, the target named is PUM1 PUF domain R5-RFP (Homo sapiens, UniProt Q14671 828-1176, C1007R;R1008F;Q1011P). In a few lines:
as §1

Another test concerns the target PUM1 PUF domain R8-PYG (Homo sapiens, UniProt Q14671 828-1176, N1122P;Q1126G). In a few lines: as §1
The next test has as its target PUM1 PUF domain R3-LFC (Homo sapiens, UniProt Q14671 828-1176, C935L;R936F;Q939C). In a few lines:
as §1

The target of the next test is T1, PUM1 PUF domain R6-TFG (Homo sapiens, UniProt Q14671 828-1176, N1043T;Y1044F;Q1047G).
T1 sequence: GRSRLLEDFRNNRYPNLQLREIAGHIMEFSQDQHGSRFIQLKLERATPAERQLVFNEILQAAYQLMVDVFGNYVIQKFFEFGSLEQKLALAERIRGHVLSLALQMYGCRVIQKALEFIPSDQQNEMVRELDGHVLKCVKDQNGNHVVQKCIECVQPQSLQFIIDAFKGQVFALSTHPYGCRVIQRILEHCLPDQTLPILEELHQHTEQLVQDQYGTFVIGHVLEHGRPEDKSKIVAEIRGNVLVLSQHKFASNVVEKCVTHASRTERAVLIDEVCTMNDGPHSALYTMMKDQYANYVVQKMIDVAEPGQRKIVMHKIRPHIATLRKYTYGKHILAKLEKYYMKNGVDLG
In a few lines: as §1

In the next test the target is PUM1 PUF domain R8-RRQ (Homo sapiens, UniProt Q14671 828-1176, N1122R;Y1123R). In a few lines: as §1
The target in the next test is PUM1 PUF domain R5-DFY (Homo sapiens, UniProt Q14671 828-1176, C1007D;R1008F;Q1011Y). In a few lines:
as §1

The target of another test is PUM1 PUF domain R8-KRG (Homo sapiens, UniProt Q14671 828-1176, N1122K;Y1123R;Q1126G). In a few lines:
as §1

The target of a further test is PUM1 PUF domain R3-GRY (Homo sapiens, UniProt Q14671 828-1176, C935G;Q939Y). In a few lines:
as §1

In the next test the target is PUM1 PUF domain R5-KKE (Homo sapiens, UniProt Q14671 828-1176, C1007K;R1008K;Q1011E). In a few lines: as §1
Another test deals with PUM1 PUF domain R7-RGS (Homo sapiens, UniProt Q14671 828-1176, S1079R;N1080G;E1083S). In a few lines:
as §1

In a further test the target is PUM1 PUF domain R5-KFK (Homo sapiens, UniProt Q14671 828-1176, C1007K;R1008F;Q1011K). In a few lines: as §1
The target in another test is PUM1 PUF domain R1-NLR (Homo sapiens, UniProt Q14671 828-1176, S863N;R864L;Q867R). In a few lines:
as §1

With “GGCUAGAACUAGUGGAUCCCCCGGCGCCCGGCGGCUCGAGCCCGGGUAAGUGUAAAAAGUCUGCAUGCCGCCGGGCGCCAUGCCUGCAGGUCGACUCUAGAAAACAUG”, the binding signal with PUM1 PUF domain R2-AFS was 3.67 log2 enrichment (interaction score); with PUM1 PUF domain R2-LFG, 3.76 log2 enrichment (interaction score).
On to “GGCUAGAACUAGUGGAUCCCCCGGCGCCCGGCGGCUCGAGCCCGGGUAAGUGUAUAUAGUCUGCAUGCCGCCGGGCGCCAUGCCUGCAGGUCGACUCUAGAAAACAUG”, for which the values for the binding signal in the test with PUM1 PUF domain R4-SMC, with PUM1 PUF domain R4-GNL and with PUM1 PUF domain R4-PWK were 2.83 log2 enrichment (interaction score), 3.47 log2 enrichment (interaction score) and 6.97 log2 enrichment (interaction score), respectively.
Take “GGCUAGAACUAGUGGAUCCCCCGGCGCCCGGCGGCUCGAGCCCGGGUAAGUGUAAAUAGUCUGCAUGCCGCCGGGCGCCAUGCCUGCAGGUCGACUCUAGAAAACAUG”: the binding signal is 3.15 log2 enrichment (interaction score) in the test with PUM1 PUF domain R4-SMC; 2.31 log2 enrichment (interaction score) with PUM1 PUF domain R5-RFP; 1.81 log2 enrichment (interaction score) with PUM1 PUF domain R8-PYG; 1.84 log2 enrichment (interaction score) in the test with PUM1 PUF domain R3-LFC; 5.01 log2 enrichment (interaction score) with PUM1 PUF domain R6-TFG; 1.1 log2 enrichment (interaction score) with PUM1 PUF domain R8-RRQ. Besides, the binding signal with PUM1 PUF domain R5-DFY was 2.71 log2 enrichment (interaction score); in the test with PUM1 PUF domain R8-KRG, 1.8 log2 enrichment (interaction score); with PUM1 PUF domain R3-GRY it was 4.27 log2 enrichment (interaction score).
Take “GGCUAGAACUAGUGGAUCCCCCGGCGCCCGGCGGCUCGAGCCCGGGUAAGUGUCAAUAGUCUGCAUGCCGCCGGGCGCCAUGCCUGCAGGUCGACUCUAGAAAACAUG”: the binding signal was 5.07 log2 enrichment (interaction score) in the test with PUM1 PUF domain R5-KKE and 4.87 log2 enrichment (interaction score) with PUM1 PUF domain R5-RFP.
With “GGCUAGAACUAGUGGAUCCCCCGGCGCCCGGCGGCUCGAGCCCGGGUAAGUUUAAAUAGUCUGCAUGCCGCCGGGCGCCAUGCCUGCAGGUCGACUCUAGAAAACAUG”, the binding signal in the test with PUM1 PUF domain R7-RGS is 3.37 log2 enrichment (interaction score).
As for “GGCUAGAACUAGUGGAUCCCCCGGCGCCCGGCGGCUCGAGCCCGGGUAAGUCUAAAUAGUCUGCAUGCCGCCGGGCGCCAUGCCUGCAGGUCGACUCUAGAAAACAUG”, in the test with PUM1 PUF domain R7-RGS, the binding signal was 1.66 log2 enrichment (interaction score).
On to “GGCUAGAACUAGUGGAUCCCCCGGCGCCCGGCGGCUCGAGCCCGGGUAAGUGUACAUAGUCUGCAUGCCGCCGGGCGCCAUGCCUGCAGGUCGACUCUAGAAAACAUG”, for which the figures for the binding signal in the test with PUM1 PUF domain R4-GNL and in the test with PUM1 PUF domain R4-PWK were 1.04 log2 enrichment (interaction score) and 6.55 log2 enrichment (interaction score), respectively.
Consider “GGCUAGAACUAGUGGAUCCCCCGGCGCCCGGCGGCUCGAGCCCGGGUAAGCGUAAAUAGUCUGCAUGCCGCCGGGCGCCAUGCCUGCAGGUCGACUCUAGAAAACAUG”, for which the binding signal with PUM1 PUF domain R8-PYG is 2.76 log2 enrichment (interaction score); with PUM1 PUF domain R8-RRQ it was 2.97 log2 enrichment (interaction score); with PUM1 PUF domain R8-KRG, 4.19 log2 enrichment (interaction score).
On to “GGCUAGAACUAGUGGAUCCCCCGGCGCCCGGCGGCUCGAGCCCGGGUAAGUGUAAAGAGUCUGCAUGCCGCCGGGCGCCAUGCCUGCAGGUCGACUCUAGAAAACAUG”, for which the binding signal in the test with PUM1 PUF domain R2-LFG was 0.94 log2 enrichment (interaction score).
For “GGCUAGAACUAGUGGAUCCCCCGGCGCCCGGCGGCUCGAGCCCGGGUAAGUGUAAGUAGUCUGCAUGCCGCCGGGCGCCAUGCCUGCAGGUCGACUCUAGAAAACAUG”, in the test with PUM1 PUF domain R3-LFC, the binding signal was 5.61 log2 enrichment (interaction score).
In the case of “GGCUAGAACUAGUGGAUCCCCCGGCGCCCGGCGGCUCGAGCCCGGGUAAGUGUUAAUAGUCUGCAUGCCGCCGGGCGCCAUGCCUGCAGGUCGACUCUAGAAAACAUG”, the binding signal is 5.11 log2 enrichment (interaction score) in the test with PUM1 PUF domain R5-KFK and 4.07 log2 enrichment (interaction score) with PUM1 PUF domain R5-DFY.
As to “GGCUAGAACUAGUGGAUCCCCCGGCGCCCGGCGGCUCGAGCCCGGGUAAGUGUAAAUUGUCUGCAUGCCGCCGGGCGCCAUGCCUGCAGGUCGACUCUAGAAAACAUG”, the binding signal with PUM1 PUF domain R1-NLR was 3.68 log2 enrichment (interaction score).
